Measurements as given in PMC5540273 (PLoS ONE, 2017).

system: GRK7; settings: concentration: 1 μM, replicates: in singlicate; n = 1
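Also: KINOMEscan kinase panel screen.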

Structure (SMILES)	%Inh [%]
Cc1cccc(Nc2nc(N[C@H]3CCNC3)ncc2C(N)=O)c1.Cl [GSK2197149]	0
Fc1ccc(-c2ncn(C3CCNCC3)c2-c2ccnc(Oc3ccc(-c4ccccc4)cc3)n2)cc1 [SB-245391]	32
O=C(NC1CCN(c2ccnc(Nc3ccc(F)cc3)n2)C1)c1cc2ccccc2s1 (stereo not shown) [GSK1379716]	0
COc1cccc(C(=O)Nc2cccc(Oc3ccc4nc(NC(=O)C5CC5)cn4n3)c2)c1	0
Cl.NC(=O)c1cccc(Nc2nccc(Nc3ccc(Oc4c(Cl)cccc4Cl)c(Cl)c3)n2)c1 [GW659009]	0
O=C(Nc1n[nH]c2cc(-c3ccoc3)ccc12)C1CC1 [SB-738481]	9
Cl.c1ccc(-c2ccc3c(Nc4ccc5[nH]ccc5c4)ccnc3c2)nc1 [GW440138]	0
COc1ccc(-c2coc3ccc(-c4nnc(SCc5ccc(OC)c(C(F)(F)F)c5)o4)cc23)cc1	21
COc1cc2c(cc1OCCN1CCNCC1)ncc1c3ccc(C#N)cc3[nH]c21	0
CN(c1ccc(NC(=O)Nc2cc(C(F)(F)F)ccc2F)cc1)c1ccnc(Nc2ccc(S(N)(=O)=O)cc2)n1 [GW809893]	6
Cn1cc(-c2ccc3c(c2)CCN3C(=O)Cc2cccc(F)c2)c2c(N)ncnc21 [GSK2603358]	0
CN(C)Cc1ccc(-c2ccc3c(Nc4ccc(Oc5ccccn5)cc4)ccnc3c2)o1 [GW567148]	10
c1ccc(-c2n[nH]cc2Nc2ccnc3ccccc23)nc1 [GW694077]	0
